Hits are enriched below; roughly 2.8% of the tested compounds scored in any of these assays.
EWS-Fli inh: EWS/Fli-driven NR0B1 reporter inhibitors, primary screen, A673 cells, NR0B1 luciferase, luminescence, MLPCN library | viability-normalised | inhibition, % at 12.6 µM | 350,000 tested, 0.67% active;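 active means mean inhibition of at least 50% after viability correction, with every replicate also passing that limit; inconclusive means mean reaches 50% but only one of two replicates passes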;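 further: firefly luciferase signal divided by Alamar Blue viability fluorescence both relative to DMSO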
PAX8 inh HTS: inhibitors of PAX8-driven TPO luciferase reporter, primary screen, RMG-I cells, single concentration. SteadyGlo, 24 h. inhibition, % at 12.6 µM. 360,000 tested, 1.2% active. AID 652154, 2013;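 active means mean replicate inhibition at least 60% with every replicate also reaching 60%; inconclusive means only one of the two criteria is met; inactive means mean below 60% and not all replicates reaching 60%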;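 further: luciferase light reporting Pax8 driven TPO promoter activity; plate controls were median of neutral control wells for no effect and mitoxantrone controls for full effect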
TWEAK Fn14 block: inhibitors of TWEAK-Fn14 signaling, primary screen, luciferase reporter cells, uHTS | TWEAK-stimulated Fn14 reporter cells, luciferase luminescence, 8 h | inhibition, % at 10 µM | 360,000 tested, 2% active | AID 1159606, 2016; in the data active means inhibition above about 50%
TROY signal inh: inhibitors of TROY-driven NF-kB signaling, primary screen, Q293 LMP1-TROYcd cells, NF-kB luciferase, uHTS | Q293 LMP1-TROYcd NF-kB luciferase reporter, 4 h | 360,000 tested, 0.98% active | AID 1347056, 2019 | inhibition, % at 10 µM;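 active means compounds whose plate-normalised and pattern-corrected inhibition of the luciferase reporter signal at the single screening dose is 50% or more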
LGR2 inh: inhibitors of bursicon-induced LGR2 CRE-luciferase signal, primary screen, cell-based, HEK293, CRE-luciferase reporter, bursicon stimulation. Drosophila bursicon receptor LGR2 (rickets). bursicon-stimulated, 4 h. inhibition, % at 9.99 µM. 380,000 tested, 0.35% active;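 active means drop in luminescence signal, shown as inhibition above about 50% in the replicate tests, limit read from the data, passing the limit was not always enough; inconclusive means probably only some replicates passing the limit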;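 further: agonist challenge used bursicon conditioned medium at about half maximal strength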
* = called active by the depositor.

How did COc1cccc2c(C)cc(N3CCCCCC3)nc12 do in these assays?
EWS-Fli inh: 14; PAX8 inh HTS: -2; TWEAK Fn14 block: -6; TROY signal inh: 2; LGR2 inh: 5

Results for C[C@H]1CN([C@@H](C)CO)C(=O)c2cc(C3=CCCCC3)cnc2O[C@@H]1CN(C)CC1CCCC1 ?
EWS-Fli inh: 9; LGR2 inh: -3

What do the screens show for `Cc1ccc(S(=O)(=O)N(C)C[C@H]2Oc3c(NC(=O)C4CC4)cccc3C(=O)N([C@H](C)CO)C[C@@H]2C)cc1`?
EWS-Fli inh: 6; PAX8 inh HTS: -1; LGR2 inh: 14

What do the screens show for `COc1cccc2c1C(CCCC(=O)O)CCC2` (stereo unspecified)?
EWS-Fli inh: 2; PAX8 inh HTS: -13; TWEAK Fn14 block: 0; TROY signal inh: -3; LGR2 inh: 2

How did CC(=O)C1=C(C)NC(SCC(N)=O)=C(C#N)C1CC(C)C (stereo unspecified) do in these assays?
EWS-Fli inh: 0; PAX8 inh HTS: 5; TWEAK Fn14 block: -10; TROY signal inh: 14; LGR2 inh: 7

Results for CCC1(C)Cc2ccccc2-c2nc(NCCO)n(-c3ccccc3)c(=O)c21 (stereo unspecified) ?
TWEAK Fn14 block: -6; TROY signal inh: 4

How did C[C@H]1CN([C@@H](C)CO)S(=O)(=O)c2ccc(C#CC3CCCC3)cc2O[C@H]1CN(C)Cc1cncnc1 do in these assays?
EWS-Fli inh: 52*; PAX8 inh HTS: -11; LGR2 inh: -2

Results for O=C1CNC[C@@H]2[C@@H](c3ccc(C4=CCCC4)cc3)[C@H](CO)N12 ?
EWS-Fli inh: -4; LGR2 inh: -3

What do the screens show for `C[C@@H]1CN([C@H](C)CO)C(=O)CCCn2nncc2CO[C@@H]1CN(C)C(=O)Nc1ccc(C(F)(F)F)cc1`?
EWS-Fli inh: -2; PAX8 inh HTS: 3; LGR2 inh: 3

What do the screens show for `ON=C1c2ccccc2-c2cc(Br)ccc21`?
EWS-Fli inh: 1; PAX8 inh HTS: 7; TWEAK Fn14 block: 71*; TROY signal inh: 44

What do the screens show for `CN1C(=O)c2cc(NC(=O)c3ccno3)ccc2OC[C@H]2O[C@@H](CC(=O)NC3Cc4ccccc4C3)CC[C@@H]21`?
EWS-Fli inh: 1; PAX8 inh HTS: -5; LGR2 inh: 0

Results for Cc1cccc(Oc2ccc(N)cc2)c1 ?
TWEAK Fn14 block: -5; TROY signal inh: -35

Results for CC1=NN(c2nc(-c3ccc(C)cc3)cs2)C(=O)C1N=Nc1ccc(C(N)=O)cc1 (stereo unspecified) ?
EWS-Fli inh: 55*; PAX8 inh HTS: 3; TWEAK Fn14 block: 29; TROY signal inh: -13; LGR2 inh: 14

What do the screens show for `O=C(Nc1cccc(-c2csc(Nc3ccccc3)n2)c1)c1cc([N+](=O)[O-])cc(C(F)(F)F)c1`?
EWS-Fli inh: -32; PAX8 inh HTS: -6; TWEAK Fn14 block: 10; TROY signal inh: 10; LGR2 inh: -25

How did CCc1ccc(/C=C/c2c([N+](=O)[O-])c(=O)n(C)c(=O)n2C)cc1 do in these assays?
EWS-Fli inh: -7; PAX8 inh HTS: 26; TWEAK Fn14 block: 65*; TROY signal inh: 13; LGR2 inh: 40

How did CC(=O)Oc1ccc2c(=O)c(-c3nc4ccccc4s3)coc2c1 do in these assays?
EWS-Fli inh: -15; PAX8 inh HTS: -85; TWEAK Fn14 block: 83*; TROY signal inh: 53*; LGR2 inh: 17

What do the screens show for `O=C(NCC1CCCO1)c1cccc2c1C(=O)c1ccc(N3CCC(Cc4ccccc4)CC3)cc1S2(=O)=O` (stereo unspecified)?
TWEAK Fn14 block: 90*; TROY signal inh: 56*

What do the screens show for `C/C=C/c1ccc([C@H]2[C@@H](CO)N3C(=O)CN(Cc4ccc(C)cc4)C[C@@H]23)cc1`?
LGR2 inh: -9

Results for S=c1nccc(-c2ccc3c(c2)CCO3)[nH]1 ?
EWS-Fli inh: -22; PAX8 inh HTS: -16; TWEAK Fn14 block: 3; TROY signal inh: -2; LGR2 inh: 4

Results for O=C(C[C@@H]1C[C@@H]2c3cc(NS(=O)(=O)c4ccc(F)cc4)ccc3O[C@@H]2[C@H](CO)O1)NCc1ccccc1 ?
EWS-Fli inh: -1; PAX8 inh HTS: 16; LGR2 inh: -18

How did C[C@H]1CN([C@@H](C)CO)S(=O)(=O)c2ccc(C#CC3CCCC3)cc2O[C@@H]1CN(C)Cc1cccnc1 do in these assays?
EWS-Fli inh: 19; PAX8 inh HTS: 98*; LGR2 inh: 9

How did Cc1ccc(S(=O)(=O)N(C)C[C@H]2OCCCC[C@@H](C)Oc3ccc(NS(=O)(=O)c4ccc(F)cc4)cc3C(=O)N([C@@H](C)CO)C[C@H]2C)cc1 do in these assays?
EWS-Fli inh: 2; PAX8 inh HTS: 83*; LGR2 inh: 3

How did Cn1c(=O)n(C)c2cc([N+](=O)[O-])c(N3CCN(S(=O)(=O)c4ccc(C(C)(C)C)cc4)CC3)cc21 do in these assays?
TWEAK Fn14 block: 54*; TROY signal inh: 36

How did C[C@H]1CCCCO[C@H](CN(C)Cc2ccncc2)[C@@H](C)CN([C@@H](C)CO)C(=O)c2cc(NC(=O)Nc3ccc(C(F)(F)F)cc3)ccc2O1 do in these assays?
EWS-Fli inh: 9; PAX8 inh HTS: 58; LGR2 inh: 12

How did O=C(/C=C/c1cccs1)NC(=S)Nc1ccc(S(=O)(=O)Nc2ccccc2C(F)(F)F)cc1 do in these assays?
EWS-Fli inh: 1; PAX8 inh HTS: 2; TWEAK Fn14 block: 9; TROY signal inh: 52*; LGR2 inh: 11

How did Cc1ccc(-c2nc3cc(NC(=O)C(C)C)ccc3o2)cc1C do in these assays?
TWEAK Fn14 block: 86*; TROY signal inh: 80*

What do the screens show for `COc1ccc(C(=O)Nc2nnc(Cc3ccc(OC)c(OC)c3)s2)c(OC)c1`?
EWS-Fli inh: -83; PAX8 inh HTS: -61; TWEAK Fn14 block: 82*; TROY signal inh: -15; LGR2 inh: -39

What do the screens show for `CC(CNC(=S)Nc1cc(F)cc(F)c1)CSc1ccc(Cl)cc1` (stereo unspecified)?
EWS-Fli inh: 10; PAX8 inh HTS: -158; TWEAK Fn14 block: 23; TROY signal inh: 61*; LGR2 inh: 12

Results for C[C@H]1CN([C@@H](C)CO)C(=O)CCCn2nncc2CO[C@@H]1CN(C)C(=O)Nc1ccc(-c2cccs2)cc1 ?
EWS-Fli inh: -10; PAX8 inh HTS: 76*; LGR2 inh: -7

How did O=C1CC(C(=O)N2CCCc3ccccc32)CN1c1ccc(F)cc1 (stereo unspecified) do in these assays?
EWS-Fli inh: -18; PAX8 inh HTS: 16; TWEAK Fn14 block: 61*; TROY signal inh: 49; LGR2 inh: 0

How did Cn1c(=O)cc(SCC(=O)NCc2ccco2)c2ccccc21 do in these assays?
PAX8 inh HTS: -8; TWEAK Fn14 block: 7; TROY signal inh: -2

What do the screens show for `N#C[C@H]1[C@H](c2ccc(C3=CCCCC3)cc2)[C@H](CO)N1C(=O)NC1CCCCC1`?
EWS-Fli inh: 0; PAX8 inh HTS: 2; LGR2 inh: -19

Results for COc1ccc(CC(=O)N2N=C(c3ccncc3)CC2(O)C(F)(F)F)cc1 (stereo unspecified) ?
EWS-Fli inh: 53*; PAX8 inh HTS: 31; TWEAK Fn14 block: 10; TROY signal inh: 8; LGR2 inh: 9

Results for COc1ccc(NC(=O)CCN2C(=O)c3ccccc3C2=O)c(OC)c1 ?
EWS-Fli inh: 0; PAX8 inh HTS: -1; TWEAK Fn14 block: 2; TROY signal inh: -3; LGR2 inh: 2

Assay outcomes (PubChem BioAssay)
